SMN2 splice enh = increases expression of the SMN2 splice variant; HEK293 SMN2-luciferase splicing reporter, luminescence, 30-36 h; Potency, µM (highest dose often 46.1 µM), most hits filed as activators; 2.8% of 210,000 active; also: nearly all actives have a fitted effect of over 55% in size
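qHTS luciferase splicing reporter: luminescence rises when SMN2 exon 7 is included in transfected HEK293 cells. Compound exposure lasted 30-36 h at 37C, with 4.5 mM final sodium butyrate as control, followed by a ONE-Glo read.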
NPC1 promoter act = activates the NPC1 promoter; AID 485313; Potency, µM (top dose mostly 9.22 µM), usual class: activators; Huh7 NPC1 promoter luciferase reporter, 24 h; 2.4% of 320,000 active; also: nearly all actives have a fitted effect of over 60% in size
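Stably transfected Huh7 (NPC1 promoter→luciferase), 1500 cells/well in Opti-MEM + 10% FBS, 2 h settle, then compound 24 h at 37 °C. Luminescence after 10 min with Amplite reagent.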
FLuc modulator = counter-screen for miR-21 project: firefly luciferase inhibitors or activators | P08659 | purified FLuc, Km substrates, luminescence inhibition | Potency, µM (top dose mostly 57.5 µM), actives largely listed as inhibitors | 6.9% of 360,000 active; also: nearly all actives have a fitted effect of over 55% in size
Target sequence (P08659 whole entry, looked up): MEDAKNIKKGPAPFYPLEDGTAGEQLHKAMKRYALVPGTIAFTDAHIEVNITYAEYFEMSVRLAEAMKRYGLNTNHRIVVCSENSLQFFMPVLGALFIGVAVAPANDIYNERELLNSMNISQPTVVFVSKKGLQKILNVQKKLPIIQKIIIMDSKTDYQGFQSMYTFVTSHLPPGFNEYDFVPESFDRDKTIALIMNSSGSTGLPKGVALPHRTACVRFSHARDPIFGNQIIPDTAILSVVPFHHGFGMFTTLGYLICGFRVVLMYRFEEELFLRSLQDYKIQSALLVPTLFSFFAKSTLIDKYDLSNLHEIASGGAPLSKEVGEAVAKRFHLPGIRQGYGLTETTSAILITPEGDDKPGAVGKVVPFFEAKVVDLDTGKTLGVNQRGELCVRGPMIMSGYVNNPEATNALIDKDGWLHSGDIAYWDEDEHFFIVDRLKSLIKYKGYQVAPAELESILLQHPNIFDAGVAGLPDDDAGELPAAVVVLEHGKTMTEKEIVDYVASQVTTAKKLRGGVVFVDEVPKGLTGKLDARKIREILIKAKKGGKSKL
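Purified P. pyralis luciferase, 10 nM final, with Km-level 10 uM D-luciferin and 10 uM ATP in 50 mM Tris acetate pH 7.5, 10 mM Mg acetate, 0.01% Tween-20, 0.05% BSA; 6-point qHTS titration about 60 µM downward; luminescence read.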
KinaseGlo FLuc = blocks Kinase-Glo luciferase, a counter-screen artifact; Kinase-Glo luciferase, ATP luminescence, 8 min; 0.28% of 200,000 active; Potency, µM (top dose mostly 38.3 µM), most hits filed as inhibitors; also: nearly all actives have a fitted effect of over 60% in size
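Light output from Kinase-Glo luciferase with luciferin and 10 uM ATP in 50 mM imidazole pH 7.2, KCl, MgCl2, Tween 20, BSA; compound pin-delivered, 8-min ambient incubation, then luminescence read.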
Rab9 promoter act = Rab9 promoter activation; Huh7 Rab9 promoter-luciferase reporter, luminescence, 24 h; Potency, µM (titrated, usually from 9.22 µM), hits mostly activators; 2.8% of 320,000 active; also: nearly all actives have a fitted effect of over 60% in size
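Luminescence from Amplite-detected luciferase (10 minutes, ambient) reports Rab9 promoter activation. Before that, stable Rab9-luciferase Huh7 cells (1500/well, reduced-serum OP-MEM I plus 10% FBS) were exposed to compound for 24 hours at 37C.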
Hits are given with their value; [ ] = another dose, or the depositor's remark. The list is not random: actives were taken first. Their share in the collection is about 7.3%. Calls follow the shape of the dose curve; as a rule, active = well fitted curve in the direction sought with a large enough effect; inconclusive = small, poorly fitted or top-dose-only effect, or another doubt; inactive = no such curve, though single readings can be large; an effect the other way counts as inactive or inconclusive.

Results for CC1CCC(NC(=O)c2ccc(NC(=O)CC3SC(N4CCCC4)=NC3=O)cc2)CC1 (centres undefined) ?
NPC1 promoter act: 2.51µM; FLuc modulator: inconclusive; Rab9 promoter act: 2.24µM

What do the screens show for `CCOc1ccc(C(=O)Nc2ccc3c(c2)OCCO3)cc1Br`?
SMN2 splice enh: 16µM; FLuc modulator: 1.3µM

How did Cc1ccccc1OCC(=O)Nc1ccc(C(=O)OCc2cc(=O)n3ccsc3n2)cc1 do in these assays?
FLuc modulator: inactive

What do the screens show for `COc1ccc(Cn2cc(S(=O)(=O)c3ccc(C)cc3)c(=O)c3cc(F)ccc32)cc1`?
SMN2 splice enh: inactive; FLuc modulator: inactive

Results for CCN1CCN(Cc2ccc(OCc3ccccc3)cc2)CC1 ?
SMN2 splice enh: inactive; NPC1 promoter act: 4µM; FLuc modulator: 21µM; KinaseGlo FLuc: inactive; Rab9 promoter act: inactive[1.84 µM]

How did Cc1noc(C(=O)Nc2cccnc2Cl)c1Cl do in these assays?
NPC1 promoter act: inactive; FLuc modulator: inactive; Rab9 promoter act: inactive

How did O=C(NCc1ccccc1)c1ccc2c(c1)CCN2S(=O)(=O)c1ccc(Cl)cc1 do in these assays?
SMN2 splice enh: inactive; FLuc modulator: inactive

Results for COc1ccc(-c2nc(CSCC(=O)N3CCN(c4ccccc4F)CC3)c(C)o2)cc1 ?
SMN2 splice enh: inactive; FLuc modulator: inactive

How did CC(=O)c1cccc(NC(=O)CSC(=O)c2ccccc2)c1 do in these assays?
SMN2 splice enh: inactive; NPC1 promoter act: inactive; FLuc modulator: 17µM; KinaseGlo FLuc: inactive; Rab9 promoter act: inactive

How did O=C(CSc1ccccc1)Nc1ccc(N2CCOCC2)c(F)c1 do in these assays?
NPC1 promoter act: 3.5µM; FLuc modulator: inconclusive; Rab9 promoter act: 3.2µM

Results for O=C(COc1ccc(Cl)cc1)Nc1sc2c(c1C(=O)Nc1cccc(Cl)c1)CCCC2 ?
SMN2 splice enh: inactive; FLuc modulator: inconclusive

How did CN(C)S(=O)(=O)c1cccc(NC(=S)N/N=C/c2cccc(O)c2)c1 do in these assays?
SMN2 splice enh: inactive; NPC1 promoter act: inactive; FLuc modulator: inactive; KinaseGlo FLuc: inactive; Rab9 promoter act: inactive

Results for CC1=C(C(=O)Nc2cccnc2)C(c2ccc(F)cc2)n2nc(SCc3ccccc3F)nc2N1 (centres undefined) ?
SMN2 splice enh: inactive; FLuc modulator: inactive

How did O=C(/C=C1\NCC2c3ccccc3CCN2C1=O)c1ccccc1 (centres undefined) do in these assays?
SMN2 splice enh: 2.8µM; NPC1 promoter act: 4µM; FLuc modulator: 1.2µM; KinaseGlo FLuc: inactive; Rab9 promoter act: 3.5µM

How did Cc1ccc(NC(=O)N/C=C/c2ccco2)cc1C do in these assays?
SMN2 splice enh: inactive; NPC1 promoter act: inactive; FLuc modulator: 10.7µM; KinaseGlo FLuc: inactive; Rab9 promoter act: inactive

Results for O=C1c2oc3ccccc3c(=O)c2C(c2ccccc2F)N1Cc1ccc2c(c1)OCO2 (centres undefined) ?
SMN2 splice enh: inactive; FLuc modulator: inactive

Results for CCCOc1ccc(-c2nc(N3CCN(C)CC3)c3ccccc3n2)cc1 ?
NPC1 promoter act: inconclusive; FLuc modulator: 4.8µM; Rab9 promoter act: 3.2µM

Results for COc1ccc2c(c1)c1c(c(=O)n(CCc3ccccc3)c(=O)n1Cc1ccc(Cl)cc1)n2C ?
FLuc modulator: inactive

What do the screens show for `CC(C)(C)c1ccc(Cn2c(=O)cnc3ccccc32)cc1`?
NPC1 promoter act: inactive; FLuc modulator: 15µM; Rab9 promoter act: inactive

What do the screens show for `COc1ccccc1CNS(=O)(=O)c1cnc(N)nc1`?
FLuc modulator: inactive

How did CC(C)Oc1ccccc1C1Nc2ccccc2C(=O)N1c1ccc2c(c1)OCCO2 (centres undefined) do in these assays?
SMN2 splice enh: 7.9µM; NPC1 promoter act: 0.79µM; FLuc modulator: 13µM; KinaseGlo FLuc: inactive; Rab9 promoter act: 1.1µM

How did C#CCOc1ccc(/C=C2/C(=O)N(c3cccc(C(=O)O)c3)N=C2C)cc1OC do in these assays?
NPC1 promoter act: inactive; FLuc modulator: 12µM; Rab9 promoter act: inactive

Results for Cc1cc(C)n(CCc2nc3c4ccccc4nc(SCc4ccc(Cl)cc4)n3n2)n1 ?
FLuc modulator: inactive

What do the screens show for `COc1cccc(C(=O)/C=C/Nc2ccc(S(=O)(=O)Nc3nc(C)cc(C)n3)cc2)c1`?
SMN2 splice enh: inactive; NPC1 promoter act: inactive; FLuc modulator: inconclusive; KinaseGlo FLuc: inactive; Rab9 promoter act: inactive

How did COc1ccc2[nH]c(C(=O)N/N=C/c3ccccc3OC)cc2c1 do in these assays?
NPC1 promoter act: inactive; FLuc modulator: 19µM; Rab9 promoter act: inactive

How did N=C(N)S/C=C\C(=O)O do in these assays?
SMN2 splice enh: inactive; KinaseGlo FLuc: inactive

Results for Cc1cccc(/C=N/NC(=O)c2ccc(F)cc2)n1 ?
NPC1 promoter act: inactive; FLuc modulator: 12µM; Rab9 promoter act: inactive

What do the screens show for `COc1ccccc1Cc1nc2ccccc2nc1SCC(=O)N1CCN(c2ccccc2)CC1`?
FLuc modulator: inactive

What do the screens show for `COc1cc(C(=O)NCc2cn3ccccc3n2)cc(OC)c1OC`?
SMN2 splice enh: inactive; NPC1 promoter act: inactive; FLuc modulator: inactive; KinaseGlo FLuc: inactive; Rab9 promoter act: inactive

Results for O=C(c1ccc(-c2ccccc2)cc1)N1CCCC1 ?
SMN2 splice enh: inactive; NPC1 promoter act: inactive; FLuc modulator: inconclusive; KinaseGlo FLuc: inactive; Rab9 promoter act: inactive

How did O=C(CSc1nccn1-c1cccc(Cl)c1)Nc1ccc2c(c1)OCO2 do in these assays?
FLuc modulator: inactive

Results for O=C(OCC(=O)c1cccc2ccccc12)c1ccc(CO)cc1 ?
NPC1 promoter act: inconclusive; FLuc modulator: 12µM; Rab9 promoter act: inactive

Results for COc1ccccc1NC(=O)Cn1c(=O)n(Cc2nc(-c3ccccc3)no2)c(=O)c2ccccc21 ?
FLuc modulator: inactive

How did CCn1c(SCC(=O)c2cccs2)nnc1-c1ccco1 do in these assays?
SMN2 splice enh: inactive; NPC1 promoter act: inactive; FLuc modulator: 21µM; KinaseGlo FLuc: inactive; Rab9 promoter act: inactive

Results for CCOc1ccc2nc(NC(=O)CSc3ccccc3)sc2c1 ?
SMN2 splice enh: inconclusive; NPC1 promoter act: inactive; FLuc modulator: 21.3µM; KinaseGlo FLuc: inactive; Rab9 promoter act: inactive

How did O=C(Cc1ccccc1)c1ccc(Cl)cc1 do in these assays?
NPC1 promoter act: inactive; FLuc modulator: inconclusive; Rab9 promoter act: inactive

What do the screens show for `Cc1ccc(Nc2c(-c3cccs3)nc3nc(C)cc(C)n23)cc1`?
SMN2 splice enh: inactive; FLuc modulator: inconclusive

How did O=C(NN1C(=O)/C(=C/c2ccc(O)c([N+](=O)[O-])c2)SC1=S)c1ccccc1Cl do in these assays?
SMN2 splice enh: inactive; NPC1 promoter act: inactive; FLuc modulator: 16.9µM; KinaseGlo FLuc: inactive; Rab9 promoter act: inactive

What do the screens show for `N=C(N)SCCN1CCCCC1`?
SMN2 splice enh: inactive[9.22 µM]; KinaseGlo FLuc: inactive[7.66 µM]

How did CC(=O)Oc1ccc(/C=C/c2nc3ccccc3c(=O)o2)cc1 do in these assays?
NPC1 promoter act: inconclusive; FLuc modulator: 0.426µM; Rab9 promoter act: inconclusive

Assay outcomes (PubChem BioAssay)
